Compounds with a hit are over-represented: about 3.2% of the library has one in this group of screens.
ANO1 activ – mouse TMEM16A channel activation, primary screen; Q8BHY3; HEK293 TMEM16A/YFP-H148Q/I152L, iodide quench fluorescence; hits give low values; B-score at 10 µM; 340,000 compounds, 0.3% hits;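 active means fluorescence-ratio B-score plate-corrected deviation score at least 3 library SD below zero, with starting fluorescence score within 5 deviations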;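 further: channel opened by trigger with iodide after compound preincubation; score built on the fluorescence ratio of max minus min over baseline; more negative score means more quench and so TMEM16A activation or potentiation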
Target sequence (Q8BHY3 whole entry, looked up): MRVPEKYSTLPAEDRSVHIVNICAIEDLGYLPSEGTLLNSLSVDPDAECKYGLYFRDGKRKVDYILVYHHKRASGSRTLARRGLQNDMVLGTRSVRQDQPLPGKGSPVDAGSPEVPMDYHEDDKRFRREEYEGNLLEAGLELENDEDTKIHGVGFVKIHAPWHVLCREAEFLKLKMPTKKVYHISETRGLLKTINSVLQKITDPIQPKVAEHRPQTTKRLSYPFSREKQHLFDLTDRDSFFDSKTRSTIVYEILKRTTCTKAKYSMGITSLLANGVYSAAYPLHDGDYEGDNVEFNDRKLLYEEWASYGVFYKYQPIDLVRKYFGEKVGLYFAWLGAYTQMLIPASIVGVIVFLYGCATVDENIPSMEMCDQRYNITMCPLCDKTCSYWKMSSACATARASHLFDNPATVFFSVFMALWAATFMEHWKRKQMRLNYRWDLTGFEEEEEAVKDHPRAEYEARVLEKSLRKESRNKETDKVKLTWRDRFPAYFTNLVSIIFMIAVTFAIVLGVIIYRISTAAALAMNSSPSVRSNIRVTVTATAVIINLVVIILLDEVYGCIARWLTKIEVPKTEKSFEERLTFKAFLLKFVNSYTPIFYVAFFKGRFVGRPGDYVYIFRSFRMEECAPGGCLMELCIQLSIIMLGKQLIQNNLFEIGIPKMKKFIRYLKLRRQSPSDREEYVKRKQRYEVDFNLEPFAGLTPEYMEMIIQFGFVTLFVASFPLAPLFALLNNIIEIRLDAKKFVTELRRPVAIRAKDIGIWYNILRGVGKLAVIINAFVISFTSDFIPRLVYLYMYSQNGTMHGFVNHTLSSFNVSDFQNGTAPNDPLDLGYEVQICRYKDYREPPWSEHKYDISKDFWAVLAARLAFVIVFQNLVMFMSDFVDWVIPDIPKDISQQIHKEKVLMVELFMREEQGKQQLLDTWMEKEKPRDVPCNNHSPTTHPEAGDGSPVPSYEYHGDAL
PHOSPHO1 block – blocks human PHOSPHO1 phosphatase activity; recombinant PHOSPHO1, absorbance phosphatase assay; inhibition, % at 13.3 µM; 290,000 compounds, 1.1% hits; in the data active means inhibition above about 60%
CHT inh – inhibits the human high affinity choline transporter. Q9GZV3. B-score at 10 µM. AID 488975. CHT-expressing cells, membrane potential dye, choline response; hits give low values. 310,000 compounds, 0.86% hits;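 active means B-score over 3 SD under the library average, and starting fluorescence ratio not unusually high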;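 further: choline stimulus applied at its EC90 after an EC20 pre-addition; B-score computed on integrated fluorescence ratio after choline addition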
ANO1 block – mouse TMEM16A channel inhibition, primary screen; normalized B-score (activity score, 25-100; higher = stronger inhibition) at 10 µM; HEK293 TMEM16A/YFP iodide influx fluorescence, ionomycin; AID 588511; 310,000 compounds, 1.2% hits;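 active means ratio plate-corrected score three or more library SD toward inhibition, starting fluorescence score within five deviations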;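 further: score derived from kinetic fluorescence span divided by baseline fluorescence per well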
CHT allo act – human CHT allosteric activation; Q9GZV3; CHT-expressing cells, membrane potential dye, choline EC20; hits give high values; LV-AA mutant CHT in HEK293 cells; B-score at 10 µM; 310,000 compounds, 0.49% hits;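 active means initial fluorescence not abnormally high and integrated response B-score, plate-corrected, over 3 SD above library mean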
HDAC3 inh – human HDAC3 inhibition; O15379; recombinant HDAC3, fluorogenic peptide/trypsin coupled, fluorescence; inhibition, % at 8.3 µM; 320,000 compounds, 0.15% hits; AID 2718; in the data active means inhibition above about 26%, passing the limit was not always enough
TMEM16A reconf – TMEM16A (mouse) chloride channel inhibition, re-confirmation | shares compounds with ANO1 block | HEK293 TMEM16A/YFP-H148Q, iodide quench fluorescence; ionomycin added to raise cell calcium | 2,300 compounds, 39% hits | inhibition, % at 10 µM;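 active means mean duplicate percent inhibition, scaled so buffer wells are 0 and the reference blocker 100, over three buffer SD above buffer mean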
HEK293 Ca mobil – calcium mobilization counter-screen hit for TMEM16A inhibitor series; shares compounds with ANO1 block; TMEM16A/YFP HEK293, Fluo4 calcium mobilization; calcium response (% of ionomycin), % at 10 µM; 2,300 compounds, 2% hits; AID 652231;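 active means duplicate-averaged calcium signal over 20% of the ionomycin maximum, relative to buffer baseline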;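 further: each well's signal is peak minus trough fluorescence divided by its pre-addition baseline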
Parental YFP cnt – acts in parental YFP-HEK293 cells lacking TMEM16A, counter-screen; shares compounds with ANO1 block; iodide YFP quench, ionomycin; YFP ratio F(max-min)/F0 at 10 µM; 2,300 tested, under 10 active; AID 652233;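 active means yellow fluorescent protein signal ratio exceeding the buffer control mean by over 5 SD of those controls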;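 further: ratio is mean of duplicate wells from kinetic YFP trace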
ClC-1 rat inh – blocks the rat ClC-1 voltage-dependent chloride channel. shares compounds with ANO1 block. CHO ClC-1-YFP, iodide influx fluorescence quench; iodide control reads 0, buffer control 100. ratio percent, % at 10 µM. 2,300 tested, under 10 active. AID 652236;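 active means duplicate-mean ratio percent above the mean of iodide-only control wells, which defines zero, plus 5 of their SD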;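 further: higher percent means stronger block of ClC-1 iodide influx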
Numbers stand for hits; n = inactive; x = no result given.

SMILES	ANO1 activ	PHOSPHO1 block	CHT inh	ANO1 block	CHT allo act	HDAC3 inh	TMEM16A reconf	HEK293 Ca mobil	Parental YFP cnt	ClC-1 rat inh
COc1cccc(CNC(=O)C2CCN(S(=O)(=O)c3c(C)nn(C)c3C)CC2)c1	n	n	n	n	n	n	x	x	x	x
Cc1nc(NCCOc2ccccc2)sc1C(=O)Nc1ccccc1	n	n	n	n	n	n	x	x	x	x
CCCC/C(O)=C1\C(=O)CC(C)(C)CC1=Nc1ccccc1OC	n	n	n	25	n	n	n	n	n	n
Cc1nn(S(=O)(=O)c2ccc(Cl)cc2)c(C)c1Sc1ccc([N+](=O)[O-])cc1	n	n	n	n	n	n	x	x	x	x
Cc1ccc(NC(NC(=O)c2cccs2)C(Cl)(Cl)Cl)cc1C (centres undefined)	n	n	n	100	n	n	28%	n	n	n
CCCC(CCC)C(=O)Nc1c[nH]c(=O)[nH]c1=O	n	n	n	100	n	n	n	n	n	n
CCOC(=O)CSc1nnc(NC(=O)c2cc([N+](=O)[O-])cc([N+](=O)[O-])c2)s1	n	n	n	25	n	n	n	n	n	n
O=C(NCC1(N2CCOCC2)CCCCC1)c1ccc(Cl)c(S(=O)(=O)NCc2ccco2)c1	n	n	n	100	n	n	n	n	n	n
O=C1CC(C(=O)Nc2ccccc2)N=C(N2CCCCC2)N1 (centres undefined)	n	n	n	n	n	n	n	n	n	n
CC(=O)OC1CC(C)N(C(=O)c2ccccc2)c2ccc(C)cc21 (centres undefined)	n	n	n	100	n	n	n	n	n	n
CC(C)C(=O)Nc1nnc(S(=O)(=O)N(C)c2ccc(Cl)cc2)s1	n	n	n	n	n	n	x	x	x	x
CCCC(=O)OC1CC(C)N(C(=O)c2ccccc2)c2ccc(C)cc21 (centres undefined)	n	n	n	n	n	n	x	x	x	x
Cn1c(=O)c(=O)n(C)c2cc(S(=O)(=O)N3CCN(c4ccccc4F)CC3)ccc21	n	n	n	n	n	n	x	x	x	x
CN1c2ccccc2C(O)=C(C(=S)Nc2ccc(Cl)cc2)S1(=O)=O	n	n	n	100	n	n	20%	n	n	n
COc1ccc(C2CC(c3ccccc3)=NN2S(=O)(=O)c2ccccc2)cc1 (centres undefined)	n	n	n	n	n	n	55%	n	n	n
CCOC(=O)C(C(=O)Nc1cccc(C)n1)C1CCCCC1 (centres undefined)	n	n	n	n	n	n	x	x	x	x
Cc1cc(S(=O)(=O)Nc2ccc3cn[nH]c3c2)c(C)cc1Cl	n	n	n	25	n	n	16.0%	n	n	n
CC1CC2(CCCC2)N(C(=O)N(C)C)c2ccc(F)cc21 (centres undefined)	n	n	n	n	n	n	x	x	x	x
COc1ccc(Cc2nc(C(=O)Nc3ccc(OC)cc3)cs2)cc1	n	n	n	25	n	n	n	n	n	n
CC(C)n1nnnc1C(c1ccc(F)cc1)N1CCN(C2CCCC2)CC1 (centres undefined)	n	n	x	x	x	x	x	x	x	x
CCOc1ccccc1OCc1nn2c(COc3ccccc3)nnc2s1	n	n	n	n	n	n	x	x	x	x
COC(=O)Cc1c(C)c2ccc(OCC(=O)c3ccc(OC)c(OC)c3)cc2oc1=O	x	n	n	n	n	n	x	x	x	x
COc1ccc(-c2csc3nc(-c4cccnc4)nc(Cl)c23)cc1OC	n	n	n	25	n	n	n	n	n	n
CC(=O)c1ccc(OC(=O)COc2ccccc2Cl)cc1	n	n	n	n	n	n	x	x	x	x
CN1/C(=C\C(=O)COC(=O)CNC(=O)c2ccc3ccccc3c2)C(C)(C)c2ccccc21	n	n	n	n	n	n	30%	n	n	n
SMILES	ANO1 activ	PHOSPHO1 block	CHT inh	ANO1 block	CHT allo act	HDAC3 inh	TMEM16A reconf	HEK293 Ca mobil	Parental YFP cnt	ClC-1 rat inh
CCOC(=O)c1c(C)n(CC(COC(C)=O)OC(C)=O)c2ccc(OC(C)=O)cc12 (centres undefined)	n	n	n	25	n	n	n	n	n	n
C/C(=N\NC(=O)C1(C)CC1(Br)Br)c1cccc(NC(=O)c2ccc(C)o2)c1 (centres undefined)	n	n	n	25	n	n	n	n	n	n
Cc1nn(C)c(C)c1S(=O)(=O)N(CC(=O)Nc1ccc2c(c1)OCO2)c1ccc(C(C)C)cc1	n	n	n	n	n	n	x	x	x	x
CC(OC(=O)c1ccc(O)cc1)C(=O)Nc1cc(C(F)(F)F)ccc1Cl (centres undefined)	n	n	n	25	n	n	58.0%	n	n	n
O=C(Nc1ccc(Oc2cccnc2)nc1)c1ccc(C(F)(F)F)cc1	n	n	n	25	n	n	n	n	n	n
Cc1cc(C)cc(N(CCC(=O)Nc2nnc(C3CC3)s2)S(=O)(=O)c2ccc(Cl)cc2)c1	n	n	n	n	n	n	x	x	x	x
CCC(/C=N/NC(=O)c1ccccc1F)CC	n	n	n	n	n	n	x	x	x	x
CC1(C)Cc2c(c(-c3ccco3)nc3sc4c(NCCN5CCOCC5)ncnc4c23)CO1	n	n	n	n	n	n	x	x	x	x
Cc1ccc(C)c(NC(=O)C(OC(=O)c2ccc(NC(=O)CC#N)cc2)c2ccccc2)c1 (centres undefined)	n	x	n	n	n	n	x	x	x	x
O=C(Nc1ccc(S(=O)(=O)N2CCCC2)cc1)c1ccc(OCC2CCCO2)cc1 (centres undefined)	n	n	n	25	n	n	20.0%	n	n	n
O=C(COc1ccc(S(=O)(=O)N2CCCC2)cc1Cl)Nc1ccc2c(c1)OCO2	n	n	n	n	n	n	x	x	x	x
CN1/C(=C\C(=O)COC(=O)c2ccc(O)c(O)c2)C(C)(C)c2ccccc21	x	n	n	100	n	n	70%	n	n	n
COC(=O)c1cc(COc2ccc3oc(C)c(C(=O)OC)c3c2)c(C)o1	n	n	n	100	n	n	n	n	n	n
CN(CC(=O)Nc1c(Cl)cccc1Cl)C(=O)c1cccc(S(=O)(=O)NCc2ccccc2)c1	n	x	n	n	n	n	x	x	x	x
C/C(=N\NC(=S)NCc1ccccc1)c1ccc2ccccc2c1	n	n	n	n	n	n	x	x	x	x

High-throughput results (PubChem)
